Rows were chosen to be rich in hits. Some 3.7% of all compounds tested hit in one or more screens of this group.
DRD3 antagonist – antagonists of human D3 dopamine receptor; P35462; D3R cells, DiscoveRx beta-arrestin luminescence, antagonist mode; active compounds read low; max response, negative = inhibition, %; 360,000 compounds, 2.5% hits; AID 652054; in the data active means max response below about -50%; inconclusive means no clear call, values can overlap the other calls; further: on the % scale 0 is the no-effect control and ±100 the full control effect
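Cells expressing the human receptor were seeded at 1500 cells/well, incubated overnight at 37 degrees C in 5% CO2, then exposed to library compounds with dopamine controls for 90 minutes at 37 degrees C before luminescent detection.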
BRCA1 expr up – increases BRCA1 expression; MCF7-BRCA1-FFLuc reporter, luminescence, 48 h; response scale: scaled: vehicle 0%, 10 µM genistein 100%; Potency, µM (doses to about 46.1 µM), without a hit: top-dose activation, actives largely listed as activators; 380,000 compounds, 1.1% hits; further: potency means the concentration at half of the fitted maximal effect; nearly all actives have a fitted effect of over 80% in size
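Compounds are tested at multiple concentrations on MCF7 BRCA1-luciferase reporter cells seeded at 2000 per well; after 48 h, a single luminescence end-point is taken and curves fitted to the normalized data.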
DRD3 agonist – D3 dopamine receptor (human) agonism; D3R DiscoveRx beta-arrestin cells, luminescence, 90 min; max activation, %; 410,000 compounds, 0.58% hits; AID 652048; in the data active means max activation above about 30%; further: 0% is about no effect
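Cells at 1500/well, incubated overnight, then treated with pinned compounds (dopamine as control) for 90 min at 37 degrees C. DiscoveRx reagent added for 30 - 60 minutes at room temperature; luminescence read.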
PTHR1 agonist – PTHR1 (human) receptor agonism. Q03431. HEK293 GP2 PTHR1 cells, GloSensor cAMP luminescence, 1 h. Potency, µM (series often up to 115 µM), inactives show top-dose activation, usual class: activators. 410,000 compounds, 0.075% hits. AID 743266; further: potency means the concentration at half of the fitted maximal effect; nearly all actives have a fitted effect of over 55% in size
Target sequence (Q03431 whole entry, looked up): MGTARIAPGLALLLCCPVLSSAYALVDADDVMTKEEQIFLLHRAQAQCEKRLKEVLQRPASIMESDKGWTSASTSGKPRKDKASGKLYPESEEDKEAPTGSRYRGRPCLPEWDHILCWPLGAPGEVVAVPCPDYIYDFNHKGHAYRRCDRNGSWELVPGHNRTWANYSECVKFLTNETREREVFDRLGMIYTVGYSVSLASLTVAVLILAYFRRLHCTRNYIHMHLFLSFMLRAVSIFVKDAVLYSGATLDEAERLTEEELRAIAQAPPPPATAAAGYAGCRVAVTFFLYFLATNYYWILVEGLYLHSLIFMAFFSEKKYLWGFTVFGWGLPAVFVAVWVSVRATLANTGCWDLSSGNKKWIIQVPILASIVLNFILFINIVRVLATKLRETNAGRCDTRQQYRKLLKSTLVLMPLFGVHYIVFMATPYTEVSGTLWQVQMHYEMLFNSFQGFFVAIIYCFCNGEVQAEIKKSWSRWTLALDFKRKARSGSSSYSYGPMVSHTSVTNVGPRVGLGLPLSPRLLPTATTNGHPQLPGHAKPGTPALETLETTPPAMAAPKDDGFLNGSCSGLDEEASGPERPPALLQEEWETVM
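HEK-293-derived GP2 cells expressing PTHR1 and a GloSensor cAMP reporter, 3,000/well, plated overnight, given luciferin plus IBMX (each 0.5 mM as added) for 1 h at 37 °C, then compound for 1 h at 37 °C. Luminescence was read after 15 min at room temperature.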
B2AR arrestin – agonists driving beta-arrestin recruitment to human beta2-adrenergic receptor; AID 492947; beta-arrestin recruitment to beta2AR, cell-based reporter; Potency, µM (titrated, usually from 46.1 µM), without a hit: at the highest dose activation, usual class: activators; 330,000 compounds, 0.02% hits; P07550;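 further: potency means the concentration at half of the fitted maximal effect; 0% = DMSO controls and full agonism = EC100 isoproterenol or metaproterenol; nearly all actives have a fitted effect of over 65% in size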
RGS4 inh – inhibitors of human regulator of G protein signaling 4; P49798; 390,000 compounds, 0.039% hits; AID 504845; Transcreener GDP fluorescence polarization, RGS4-accelerated GTP hydrolysis; Potency, µM (series often up to 114 µM), inactives show top-dose activity change, negative = inhibition, actives largely listed as inhibitors; further: potency means the concentration at half of the fitted maximal effect; on the % scale 0 is the no-effect control and ±100 the full control effect; nearly all actives have a fitted effect of over 75% in size
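MLSMR compounds (23 nl, pin-transferred) preincubated 10 min at room temperature with a 500nM (2x) first reagent, then RGS4 at 900nM (2x) plus Transcreener GDP mix added; fluorescence polarization (620/688 nm) read before and after 90 min at 30 °C.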
Numbers without * were called inactive; i = inactive; ? = inconclusive; / = no result given; [ ] = another dose, or the depositor's remark. Unless noted, the call rests on the fitted dose curve; in most records, active means well fitted curve in the direction sought with a large enough effect; inconclusive means small, poorly fitted or top-dose-only effect, or another doubt; inactive means no such curve, though single readings can be large; an effect the other way counts as inactive or inconclusive.

SMILES	DRD3 antagonist	BRCA1 expr up	DRD3 agonist	PTHR1 agonist	B2AR arrestin	RGS4 inh
COc1ccc(CCNS(=O)(=O)c2cc3c4c(c2)CCN4C(=O)CC3)cc1	5	-5%	2	i	0%	11%
CCCNC(=O)c1c(O)c2c([nH]c1=O)CCCC2	-5	-10%	1	-36%	0%	-10%
Cc1ccccc1OC(=O)CSc1nnc(-c2ccc(F)cc2)o1	/	/	5	6%	/	-19%
COc1ccc(/C=N/Nc2ncc(Br)cn2)c(OC)c1	2	10µM*	-3	i	-1%	-65%[56.9 µM]
CC(C)c1ccc(NC(=O)C2(C)Cc3c(-c4ccc5c(c4)OCO5)ccnc3O2)cc1 (stereo not given)	-19	-45%	-9	2%	/	/
COc1ccc(-c2nc(SC)n(C(=O)c3ccco3)n2)cc1	-2	11µM*	0	-12%[57.5 µM]	0%	-8%
CSc1nc(-c2ccc(Cl)cc2)nn1S(=O)(=O)c1ccccc1	12	?	-3	i	0%	8%
NNC(=O)c1ccccc1OCc1ccccc1	21	1%	1	-36%	0%	-3%
C(=N\N1CCN(c2ccccn2)CC1)/c1ccccn1	-15	11µM*	-9	-5%	0%	-3%
CCn1c(O)c(N=NC(=O)CNC(=O)c2ccccc2F)c2ccccc21	-74*	-12%	-7	i	0%	-16%
CN(C)c1ccc(C(CNS(=O)(=O)c2ccccc2)N2CCc3ccccc32)cc1 (stereo not given)	/	/	-6	i	/	-4%
COc1ccc(CNS(=O)(=O)c2ccc3c(c2)NC(=O)CS3)cc1	1	-20%	2	-2%	0%	-2%
O=c1[nH]c(C(F)(F)F)nc2ccccc12	-60*	-9%	-7	0%[57.5 µM]	0%	16%
Cc1ccc(-c2nn(-c3ccccc3)cc2CO)cc1	-23	7.9µM*	7	-35%	-1%	-8%
CCOc1ccc(CN2C(=O)CC(=O)N(S(=O)(=O)c3ccc(OCC)cc3)C2=O)cc1	6	0%	2	i	-1%	4%
Cc1coc2c(C)c3oc(=O)c(CC(=O)N4CCCCC4)c(C)c3cc12	/	/	-6	-22%	/	-6%
Cc1ccnc2c1ccc1c(C)ccnc12	-100*	-80%	-18	?	-1%	-4%
Cc1ccc(Nc2nc(/N=C/NO)n[nH]2)cc1C	-4	74%	1	-17%	-1%	-6%
O=C(CSCc1ccccc1Cl)Nc1ccc2c(c1)OCCO2	-16	19%	5	-9%[57.5 µM]	0%	-21%
O=C1c2ccccc2C(=O)C1c1ccncc1	-11	24%	-5	-7%	0%	-7%[11.4 µM]
Cc1cc(F)ccc1-c1cc(C(=O)Nc2ccc(F)cc2)[nH]n1	-58*	?	-22	-32%	/	/
Cc1ccc(-c2cc3ncc(C#N)c(N)n3n2)cc1	-11	8.9µM*	2	i	0%	-11%
C=C1C(=O)[C@@]23[C@H](O)C[C@@H]4C(C)(C)CC[C@H](O)[C@@]4(C)[C@@H]2CC[C@@H]1[C@H]3O	-57*	-14%	-15	-48%	0%	-40%
CC1(C(=O)Nc2cnc3ccccc3c2)CCN1CCc1ccccc1 (stereo not given)	0	-25%	-2	i	/	/
O=C1NC[C@H](Cc2ccccc2)N(CC2CCN(CCC34CC5CC(CC(C5)C3)C4)CC2)C1=O	0	-25%	-43	3%	/	19%
COC(=O)c1c(-c2ccc(OC)cc2)oc2ccc(-c3ccc(OC)nc3)cc12	22	-11%	40*	?	0%	2%
O=C(NCCC(=O)N1CCN(Cc2c(F)cccc2Cl)CC1)c1ccc(Cl)cc1	-4	-7%	65*	-12%	5%	8%
Cc1cc(C)c(C)c(S(=O)(=O)N(C)C2CCN(C)CC2)c1C	-77*	-4%	-19	i	0%	1%

Compound activity deposited in PubChem BioAssay by National Center for Advancing Translational Sciences (NCATS).
